In the library only some 0.65% were active in any assay of this set; here they are far more common.
PrP 5UTR inh: inhibition of PrP 5' UTR reporter expression | cell-based PrP 5' UTR mRNA reporter, plate reader | inhibition, % (concentration not given with the values) | actives 0.35% (n = 340,000) | AID 488862; in the data active = inhibition above about 52%; also: 0 = median of the neutral control wells
Yp Topo-I inh: inhibitors of Yersinia pestis topoisomerase I. AID 504884. activity, % at 10 µM. Y. pestis Topo-I cleavage product accumulation, plate reader. actives 0.064% (n = 360,000); in the data active = activity above about 50%, passing the limit was not always enough
UGM FP inh: inhibitors of M. tuberculosis UDP-galactopyranose mutase | P9WIQ1 | actives 0.06% (n = 320,000) | inhibition, % at 10 µM | AID 504406 | purified UGM, fluorescence polarization probe displacement; in the data active = inhibition above about 10%, passing the limit was not always enough
Target sequence (P9WIQ1 whole entry, looked up): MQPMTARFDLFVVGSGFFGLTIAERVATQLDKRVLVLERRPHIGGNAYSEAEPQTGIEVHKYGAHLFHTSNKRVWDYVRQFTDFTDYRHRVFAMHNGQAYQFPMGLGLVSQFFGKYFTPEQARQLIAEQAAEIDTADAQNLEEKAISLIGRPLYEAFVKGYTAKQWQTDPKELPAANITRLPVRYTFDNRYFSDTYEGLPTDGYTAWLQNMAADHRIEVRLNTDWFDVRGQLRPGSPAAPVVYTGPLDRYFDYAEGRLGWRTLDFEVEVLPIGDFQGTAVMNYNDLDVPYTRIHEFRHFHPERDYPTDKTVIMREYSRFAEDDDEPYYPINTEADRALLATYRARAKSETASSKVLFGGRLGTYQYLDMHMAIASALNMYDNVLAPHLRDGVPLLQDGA
TcdB GH inh: inhibitors of Clostridioides difficile toxin B glycohydrolase | P18177 | TcdB glycohydrolase enzymatic assay, plate reader | inhibition, % at 9.99 µM | actives 0.24% (n = 350,000) | AID 652162; in the data active = inhibition above about 10%
BH1578 lux ind: inducers of Vibrio cholerae quorum light production without autoinducers. V. cholerae BH1578 lux reporter, luminescence, 6 h. activation, % at 18.7 µM. actives 0.16% (n = 350,000). AID 588436; in the data active = activation mostly above about 9.7%, no sharp cut-off
The depositor's hits bear a star; i = inactive; · = not tested or not shown; + = active, no number.

SMILES | PrP 5UTR inh | Yp Topo-I inh | UGM FP inh | TcdB GH inh | BH1578 lux ind
O=C(c1cccc(F)c1)N1CC[C@@H]2[C@H]1c1cc(C#Cc3ccc(F)cc3)ccc1N[C@@H]2CO | · | · | · | -2 | ·
COc1ccccc1C(=O)Nc1cccc(C(=O)c2ccccc2)c1 | -12 | 12 | 0 | 1 | 0
CCC(=O)Nc1ccc2c(c1)C(=O)N(C)C[C@H](OC)[C@H](C)CN(C(=O)c1ccc(F)cc1)[C@@H](C)CO2 | · | · | · | -1 | ·
O=C(C[C@@H]1CC[C@H]2[C@@H](COC[C@H](O)CN2CC2CCCC2)O1)NCc1ccc(Cl)cc1 | · | · | · | 1 | ·
Cc1ccc(C(=O)C(C)OC(=O)C2CCN(c3ccc(C(F)(F)F)cn3)CC2)cc1 (stereo not given) | -18 | 55* | · | 3 | -1
Cc1ccc(C)c(N2CCN(C(=O)c3cc4ccccn4n3)CC2)c1 | -5 | 35 | 27* | · | -1
O=C(Cc1ccccn1)NCC[C@H]1CC[C@H](NC(=O)c2ccccc2F)[C@H](CO)O1 | · | · | · | 0 | ·
CCN(CC)c1nc(Nc2ccccc2)nc(Oc2ccc(=O)[nH]n2)n1 | 0 | -4 | 0 | · | -1
Cc1ccc(S(=O)(=O)Oc2cccc(/C=N/Nc3ccc(C(=O)O)cc3)c2)cc1 | -7 | -4 | 0 | 11* | 0
C[C@H]1CCC[C@@H](O)CCC/C=C/c2cc(O)cc(O)c2C(=O)O1 | 3 | -5 | -1 | · | -1
O=C(NC1CCCC1)[C@@H]1[C@@H](CO)[C@@H]2Cn3c(ccc(-c4cccnc4)c3=O)[C@@H]2N1CC1CC1 | · | · | · | 2 | ·
C[C@@H]1CN([C@@H](C)CO)C(=O)c2cc(NC(=O)c3ccncc3)ccc2O[C@@H](C)CCCCO[C@H]1CN(C)C(=O)NC1CCCCC1 | · | · | · | -1 | ·
C/C=C/c1cnc2c(c1)C(=O)N([C@H](C)CO)C[C@H](C)[C@H](CN(C)S(=O)(=O)c1ccccc1)O2 | · | · | · | 0 | ·
CC(C)N=C(NC#N)SCc1ccc(Br)cc1 | -16 | 1 | -3 | · | 30*
CCCNC(=O)Nc1ccc2c(c1)OC[C@@H](C)N(C(C)=O)C[C@@H](C)[C@@H](OC)CN(C)C2=O | · | · | · | -1 | ·
Cc1ccc(-c2ccc([C@@H]3[C@H](CO)N4CCCCN(C(=O)c5ccc(F)cc5)C[C@@H]34)cc2)cc1 | · | · | · | 0 | ·
Cn1c(SCC(=O)NCc2cccs2)nnc1-c1ccncc1 | -8 | 56* | 1 | · | i
Cc1cc(C)cc(N=C2NC(=O)CS2)c1 | -22 | -17 | 1 | 13* | 0
CCSc1nnc(NC(=O)c2ccc(Br)s2)s1 | -26 | 9 | -1 | · | 0
CN(C)C(=O)C[C@@H]1C=C[C@H](NC(=O)C2CCOCC2)[C@@H](CO)O1 | · | · | · | -1 | ·
C[C@@H]1CN([C@@H](C)CO)C(=O)c2cc(NC(=O)NC3CCCCC3)ccc2O[C@@H](C)CCCCO[C@@H]1CN(C)C(=O)c1ccccc1 | · | · | · | 0 | ·
O=C(Nc1ccccc1F)C(=Cc1sc(N2CCOCC2)nc1-c1ccccc1)C(=O)Nc1ccccc1F | -18 | 18 | 12* | 0 | -4
CCS(=O)(=O)c1ccc2oc(Nc3ccc(C(C)(C)C)cc3)nc2c1 | -16 | -3 | 0 | 12* | 3
CC(=O)Nc1ccc(NC(=O)CC(c2ccccc2)c2ccccc2)cc1 | -19 | 2 | -2 | 1 | 3
CCCNC(=O)Nc1ccc2c(c1)C(=O)N(C)[C@@H]1CC[C@H](CC(=O)NC3CCC3)O[C@H]1CO2 | · | · | · | 19* | ·
SMILES | PrP 5UTR inh | Yp Topo-I inh | UGM FP inh | TcdB GH inh | BH1578 lux ind
CCn1c(SCC(=O)OC)nnc1-c1ccccc1 | -20 | 3 | 0 | 20* | 0
COc1ccc(CN(C)C[C@H]2Oc3ccc(NC(=O)NC(C)C)cc3C(=O)N([C@@H](C)CO)C[C@@H]2C)cc1 | · | · | · | -1 | ·
COc1ccc(NC(=O)N(C)C[C@@H]2Oc3ccc(NC(=O)C4CC4)cc3C(=O)N([C@H](C)CO)C[C@H]2C)cc1 | · | · | · | 0 | ·
COc1cc(/C=C/C(=O)OCC(=O)NCc2ccco2)ccc1O | -2 | 11 | -2 | 15* | -4
CCN(CC)c1ccc2nc3ccc(N)cc3[n+](-c3ccccc3)c2c1 | -19 | 534* | · | 5 | i
Nc1ccc(N=Nc2ccc(O)cc2)c(N)n1 | -79 | -13 | · | 20* | -1
CCOc1ccc(/C(CCC(=O)O)=N/NC(=O)c2cccc(S(=O)(=O)Nc3ccccc3OC)c2)cc1 | 6 | -8 | 11* | 0 | i
COc1ccc(OC)c(NC(=O)CSCC(=O)O)c1 | -17 | 1 | 1 | · | 17*
CO[C@@H]1CN(C)C(=O)c2cc(NC(=O)NC(C)C)ccc2OC[C@H](C)N(C)C[C@H]1C | · | · | · | -2 | ·
Oc1ccc2c(ccc3[nH]cnc32)c1 | -9 | 7 | 1 | 17* | -1
CCCN(C)C[C@@H]1OCCCC[C@@H](C)Oc2ccc(NS(=O)(=O)c3cccs3)cc2C(=O)N([C@H](C)CO)C[C@@H]1C | · | · | · | 0 | ·
COc1ccccc1NCC(=O)c1ccc(Cl)cc1 | -11 | 98* | 0 | 1 | 2
O=C(CSc1cccc2cccnc12)N/N=C/c1ccc(F)cc1 | -17 | 1 | -1 | 11* | i
O=C(Nc1ccc(O)cc1)/C(=C\c1cccs1)NC(=O)c1ccccc1 | -13 | 4 | -1 | 19* | -1
CCCCN1CC(COCc2ccccc2)Oc2cccc(F)c2S1(=O)=O (stereo not given) | -20 | 59* | · | 2 | -1
C[C@@H]1CCCCO[C@H](CN(C)C(=O)NC2CCCCC2)[C@@H](C)CN([C@@H](C)CO)C(=O)c2cc(NC(=O)Nc3ccc(C(F)(F)F)cc3)ccc2O1 | · | · | · | -5 | ·
COc1ccccc1C(=O)Nc1cccc(Oc2c(F)c(F)c(F)c(F)c2F)c1 | -14 | 16 | 2 | 13* | 0
Cc1ccc(-n2c(-c3cn(C)nc3C)n[nH]c2=S)cc1 | · | · | 3 | · | ·
CCCN1[C@H](C(=O)NCc2cccc(OC)c2)[C@@H](CO)[C@@H]2Cn3c(ccc(C4=CCCC4)c3=O)[C@@H]21 | · | · | · | 0 | ·
Cc1onc(-c2ccccc2)c1C(=O)Nc1ncc([N+](=O)[O-])s1 | -13 | -2 | 1 | -1 | i
CCCCN1C=C(C(=O)c2ccccc2)C(=O)CC1 | 4 | 3 | · | 1 | i
